Experimental data taken from the supplement of paper PMC3545927.
This is one part of the list. The hit rate among all sequences tested is not known here.

Target: furin, P09958
Assay: furin cleavage Z-score vs untreated control; higher = more cleavage, active = 3.5 or more, inactive = 1 or less, 8 variable residues between constant flanks
Summary of the method: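 In 50 mM HEPES pH 7.5 with CaCl2 and NaCl, purified furin was incubated with bead-anchored 8-mer peptide–cDNA fusions at 1:10 enzyme:substrate in 0.01 ml. Incubation times were 7.5, 15 and 30 min. DNA set free by cleavage was adapter-tagged by PCR and sequenced, with read counts taken as abundance. Log counts relative to furin-free reactions, after lowess adjustment and median absolute deviation scaling, form the cleavage Z-score.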

furin, P09958, sequence (P09958 whole entry): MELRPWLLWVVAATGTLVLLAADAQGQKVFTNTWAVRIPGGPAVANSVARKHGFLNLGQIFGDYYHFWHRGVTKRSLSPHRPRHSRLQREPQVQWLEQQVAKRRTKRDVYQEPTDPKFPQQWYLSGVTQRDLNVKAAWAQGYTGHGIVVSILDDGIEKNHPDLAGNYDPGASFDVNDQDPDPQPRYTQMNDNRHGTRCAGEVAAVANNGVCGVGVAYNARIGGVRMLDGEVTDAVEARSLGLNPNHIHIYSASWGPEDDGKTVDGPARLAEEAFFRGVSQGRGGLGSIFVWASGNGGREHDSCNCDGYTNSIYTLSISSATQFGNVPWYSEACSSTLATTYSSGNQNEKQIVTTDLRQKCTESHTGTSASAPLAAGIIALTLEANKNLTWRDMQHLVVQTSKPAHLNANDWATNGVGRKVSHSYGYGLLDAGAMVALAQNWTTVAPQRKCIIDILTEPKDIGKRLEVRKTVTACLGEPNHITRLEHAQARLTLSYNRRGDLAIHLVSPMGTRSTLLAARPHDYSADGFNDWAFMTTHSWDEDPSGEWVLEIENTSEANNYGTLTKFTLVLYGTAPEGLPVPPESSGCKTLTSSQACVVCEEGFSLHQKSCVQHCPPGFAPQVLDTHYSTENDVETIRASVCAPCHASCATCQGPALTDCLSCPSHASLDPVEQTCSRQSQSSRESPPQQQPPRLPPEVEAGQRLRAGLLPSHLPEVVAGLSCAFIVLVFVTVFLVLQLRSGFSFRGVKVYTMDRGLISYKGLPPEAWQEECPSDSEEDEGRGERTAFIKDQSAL

| Sequence | furin cleavage Z-score (7.5 min) | furin cleavage Z-score (15 min) | furin cleavage Z-score (30 min) |
| --- | --- | --- | --- |
| CAYVVTSTWVAGNASASA [HC2149] | 0.323 (inactive) | -0.464 (inactive) | -0.44 (inactive) |
| CANGVCWTVYAGNASASA [HC698] | -1.07 (inactive) | 2.25 | -1.18 (inactive) |
| CANIIMFAPTAGNASASA [HC1576] | -0.25 (inactive) | -0.574 (inactive) | -0.569 (inactive) |
| CAARGGRAAIAGNASASA [HC1627] | 0.309 (inactive) | -1.06 (inactive) | 0.234 (inactive) |
| CARVGRQVVTAGNASASA [FS-2470] | 1.41 | 4.05 (active) | 2.16 |
| CARKGRSEDIAGNASASA [FS-2341] | 0.928 (inactive) | 1.18 | -0.197 (inactive) |
| CALVGLMALTAGNASASA [HC572] | -0.292 (inactive) | -0.497 (inactive) | -0.985 (inactive) |
| CARKGRVVIDAGNASASA [FS-2263] | -1.41 (inactive) | -0.368 (inactive) | 0.767 (inactive) |
| CARVGRSVTDAGNASASA [FS-3117] | 9.08 (active) | 9.86 (active) | 8.63 (active) |
| CAMALYDVVTAGNASASA [HC1457] | -0.109 (inactive) | -0.594 (inactive) | 1.06 |
| CARVCCSMSYAGNASASA [HC1993] | -1.56 (inactive) | 0.796 (inactive) | 0.275 (inactive) |
| CARVGRSSKQAGNASASA [FS-2838] | 0.0354 (inactive) | 0.533 (inactive) | 2.07 |
| CARVCRSDNTAGNASASA [FS-2194] | 2.3 | 1.13 | 4.01 (active) |
| CARVGRSLPTAGNASASA [FS-2098] | 8.92 (active) | 10.2 (active) | 8.81 (active) |
| CARVGRGVSIAGNASASA [FS-2195] | -0.488 (inactive) | -0.0472 (inactive) | 2.09 |
| CARVPRDPSTAGNASASA [FS-2620] | 0.232 (inactive) | 0.063 (inactive) | 1.18 |
